Assay outcomes from PubChem BioAssay.
Pf growth 48h: Primary qHTS for delayed death inhibitors of the malarial parasite plastid, 48 hour incubation | Potency, µM (series often up to 28.7 µM), without a hit: at the top dose activity change, negative = inhibition, usual class: inhibitors | P. falciparum luciferase growth in erythrocytes, 48 h | actives 5.9% (n = 310,000); also: potency is read from the fitted curve at half-maximal effect
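Here the parasites carry a stable luciferase gene and grow inside erythrocytes in Albumax-based RPMI medium with compound for one erythrocytic cycle. Activity is scored as loss of luminescent signal.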
Pf growth 96h: Primary qHTS for delayed death inhibitors of the malarial parasite plastid, 96 hour incubation; P. falciparum luciferase reporter growth, 96 h; Potency, µM (doses to about 28.7 µM), for the others: top-dose activity change, negative = inhibition, hits mostly inhibitors; actives 6.9% (n = 320,000); also: potency is read from the fitted curve at half-maximal effect
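Two parasite generations (96 h, 37 C, 5% CO2) of compound exposure in infected erythrocytes (0.05% parasitemia, 2% hematocrit). Luciferase-reporter P. falciparum; decreased luminescence indicates inhibited growth, aimed at apicoplast-acting delayed death.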
HCV inhibitor: qHTS Assay for Inhibitors of Hepatitis C Virus (HCV) | actives 3.4% (n = 340,000) | Huh7.5.1 HCVcc-Cre infection, luciferase reporter, 44 h | AID 651820, 2012 | Potency, µM (doses to about 41.8 µM), for the others: at the top dose activity change, negative = inhibition, most hits filed as inhibitors; also: potency is read from the fitted curve at half-maximal effect
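Reporter virus HCVcc-Cre (~0.5 moi) infects cells exposed to compound; seeding density 1,000 cells/well with 4 h settling beforehand. Luminescence, 15 sec read, taken 44 h post-infection following a 15 min RT substrate incubation.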
HCMV antiviral: qHTS Assay for inhibitors of the human cytomegalovirus (HCMV); actives 4.5% (n = 410,000); AID 1259415, 2018; HFF cells, HCMV-luciferase reporter, 72 h; active compounds read low; activity change, negative = inhibition, % at 57.5 µM; in the data active = activity change below about -60%; inconclusive = no clear call, values can overlap the other calls; inactive = above about -39%
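HFF cells seeded 16 h at 37C, treated with compounds, infected with luciferase-reporter HCMV at MOI 1 PFU/cell; luciferase read at 72 h post infection, normalized to buffer-only and Salinomycin controls.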
* = called active by the depositor; ? = inconclusive; nt = not tested or not shown; [ ] = remark or other dose. Sampled rows, rich in hits. Any-hit rate of the full collection: about 13%. Unless noted, calls follow the shape of the dose curve; as a rule, active = well fitted inhibition curve with a large enough effect; inconclusive = small, poorly fitted or top-dose-only effect, or another doubt; inactive = no such curve, though single readings can be large or run the other way. % is scaled to controls: 0 for no effect and ±100 for the full control effect.

SMILES	Pf growth 48h	Pf growth 96h	HCV inhibitor	HCMV antiviral
CC(C)(C)c1ccc(C(=O)CC(=O)c2cc(Cl)ccc2O)cc1	4.7µM*	nt	11µM*	-83*
O=C(Nc1nc(-c2ccc(Oc3ccccc3)cc2)cs1)C1=COCCO1	-6%	-25%	?	-64*
CCN(CC)S(=O)(=O)c1ccc(NC2c3ccccc3C(=O)N2c2ccc(C)cn2)cc1 (stereo unspecified)	nt	?	14µM*	49
Cc1ccnc(NC(=O)CCCc2c[nH]c3ccccc23)c1	58%	51%	-14%	-101*
c1csc(-c2nn3c(-c4ccncc4)nnc3s2)c1	6%	?	nt	nt
Cc1cc(C(=O)NC2CCCc3c2cnn3-c2cccc(C)c2C)n(C)n1 (stereo unspecified)	-29%	0%	0.32µM*	-40
COC(=O)C(c1ccccc1)(c1cn(C)c2ccccc12)C(Nc1ccccc1)c1ccc(Br)cc1 (stereo unspecified)	nt	nt	nt	-19
OCCNc1nc(Nc2ccccc2)nc2ccccc12	?	46%	?	4
CCN(CC)C(=O)CC(c1ccc(N(C)C)cc1)c1c(OC)cc(OC)c2c(-c3ccccc3)cc(=O)oc12 (stereo unspecified)	3.7µM*	2.1µM*	?	?
COc1ccc(S(=O)(=O)N/N=C\c2ccc([N+](=O)[O-])o2)c(OC)c1	3%	10µM*	-29%	27
O=C(Nc1ccc(F)cc1F)c1cc(CN2CCOCC2)on1	nt	nt	nt	36
COc1ccc(-c2csc(NC(=O)c3ccco3)n2)cc1	270%	-22%	?	91
Cc1ccnc(NC(=O)C2CCC(CNc3c(N4CCCC4)c(=O)c3=O)CC2)c1 (stereo unspecified)	-6%	-26%	15%	-75*
Oc1ccccc1N1CCN(c2ncnc3scc(-c4ccccc4)c23)CC1	5.9µM*	5.2µM*	?	-22
COc1cccc(-n2c(=O)c3cc(OC)c(OC)cc3n(CC(=O)Nc3ccccc3)c2=O)c1	nt	nt	nt	3
CCOc1ccc(NC(=O)Cn2cc(C(=O)c3ccccc3)c(=O)c3cc4c(cc32)OCCO4)cc1	nt	nt	nt	-104*
COc1ccc(C(Cl)=C(c2ccc(OC)cc2)c2ccc(OC)cc2)cc1	9.3µM*	?	3%[8.37 µM]	18
Cc1cc(C)nc(SCc2nnc(SCC(=O)Nc3nc(-c4ccccc4)cs3)n2C)n1	?	-27%	?	113
CCOc1ccc(S(=O)(=O)N(C)c2ccc(OCC(=O)Nc3ccccc3F)cc2)cc1	-3%	?	?	12
Clc1ccccc1CN1CCN(c2ccccc2)CC1	nt	17%	-9%	8
CCCCn1c(CCC)nc([N+](=O)[O-])c1Sc1ccc(Cl)cn1	10µM*	15µM*	-28%	-77*
Cc1ccccc1NC(=O)c1c(NC(=O)C(C)Oc2cccc(Cl)c2)sc2c1CCCC2 (stereo unspecified)	nt	nt	nt	32
COc1ccccc1C1CCN(Cc2cccc3ccccc23)CC1	nt	?	7.9µM*	-9
CN(C)S(=O)(=O)c1ccc(NC(=S)NC(=O)c2cccs2)cc1	13%	9.3µM*	-1%	-4
Cc1ccc(NC(=O)CSc2ccccc2)cc1S(=O)(=O)N1CCCCC1	?	?	13µM*	?
SMILES	Pf growth 48h	Pf growth 96h	HCV inhibitor	HCMV antiviral
COc1cc(CNc2ccc3[nH]c(=O)[nH]c3c2)cc(Br)c1OCC(=O)NC(C)(C)C	nt	?	?	-71*
CSc1nc(N(C)NC(=O)c2ccc(F)cc2)c2ccccc2n1	2.1µM*	2.3µM*	?	-30
COc1ccccc1CNC(=O)c1ccc2nc(N3CCCCC3)sc2c1	nt	nt	nt	22
CCOC(=O)C1CCN(C(=O)c2ccc(OCC)c(OCC)c2)CC1	-22%	15µM*	10%	-27
Cc1cc(N2CCN(c3ccccc3)CC2)n2nnnc2n1	8%	-5%	25%	53
N#C/C(=C\c1coc2ccc(O)cc2c1=O)C(=O)Nc1nc2ccccc2s1	42%	56%	?	-73*
CC1CCc2c(sc(NC(=O)c3cc4nc(-c5ccc(Cl)cc5)cc(C(F)(F)F)n4n3)c2C#N)C1 (stereo unspecified)	nt	nt	nt	-20
Cc1ccc(N(C(=O)c2csnn2)C(C(=O)NC2CCCCC2)c2ccncc2)cc1 (stereo unspecified)	-15%	-24%	-3%	-64*
COc1ccccc1-c1sc2cc3c(cc2c1C#Cc1cncn1C)OCO3	nt	nt	0.89µM*	25
OCC1CCCN(c2ncnc3scc(-c4ccccc4)c23)C1 (stereo unspecified)	?	?	-12%	-63*
COc1ccc(/C=C/C(=O)c2ccc(O)cc2)cc1	201%	117%	10%	37
COc1cccc(-c2nc(-c3ccccn3)no2)c1	34%	?	?	-61*
Cc1cc2c(cc1C)-n1nnnc1C(N1CCN(C(=O)OCc3ccccc3)CC1)C(=O)N2 (stereo unspecified)	nt	nt	nt	-32
CN(C)CCc1c[nH]c2ccc(CC3COC(=O)N3)cc12 (stereo unspecified)	-12%	-11%	nt	nt
NC(=O)C1CCN(C(=O)C2(NC(=O)Nc3cccc(F)c3)CCCCC2)CC1	1%	?	11%	3
CCOC(=O)C1CCCN(C(=O)Cn2nc(CC)n3c(cc4occc43)c2=O)C1 (stereo unspecified)	nt	nt	nt	-3
COC(=O)c1sccc1S(=O)(=O)N(CC(=O)NCc1ccccc1)c1ccc(C)c(C)c1	nt	nt	nt	1
CCN(CCCNC(=O)CSc1cc(=O)n(C)c2cc(Cl)ccc12)c1ccccc1	nt	nt	nt	16
CCN(CC)CCOC(=O)c1ccc(NC(=O)c2cc3c(=O)n(CC)c4ccccc4c3s2)cc1	nt	nt	nt	7
OCCN1CCN(C(c2ccc(Cl)cc2Cl)c2sc3nc(-c4ccco4)nn3c2O)CC1 (stereo unspecified)	nt	nt	nt	-4
CN1/C(=C/C=C/c2n(C)c3cc([N+](=O)[O-])c([N+](=O)[O-])cc3[n+]2C)C(C)(C)c2ccccc21	nt	nt	nt	-67*
CCOC(=O)c1cc(C#N)c(N2CCCNCC2)nc1C(F)(F)F	-30%	?	16µM*	1
COC(=O)c1[nH]c2cc(C)ccc2c1NC(=O)CN1CCN(C(=O)c2ccco2)CC1	?	3.3µM*	?	87
CCCCOc1ccc(C2c3c(oc4ccccc4c3=O)C(=O)N2c2nc(C)c(C(=O)OCC)s2)cc1OC (stereo unspecified)	nt	nt	nt	14
CC(=O)Nc1ccc(C(=O)Nc2nc(-c3ccccn3)cs2)cc1	?	?	-11%	-9
